Some test systems named below: SR leukemia; RPMI-8226 leukemia; OVCAR-8 ovarian; OVCAR-5 ovarian; OVCAR-4 ovarian; SK-OV-3 ovarian; IGROV1 ovarian; HS 578T breast; NCI/ADR-RES ovarian; OVCAR-3 ovarian.
Holding throughout (assay): NCI-60 one-dose screen, 48 h (100 = growth as untreated, 0 = no growth, -100 = all killed)
Conditions in all cases: 10 µM unless noted

Compounds without any hit were thinned out: in the full panel of roughly 83,000, 20% have a hit.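 96-well plates, one dose, 48 hours. Percent growth reported; active if below 10.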 A number with no mark means an inactive call. Active and inactive are the calls of the source.

As for `Nc1c(C(=O)Nc2cccc3cnccc23)sc2nc3c(cc12)CN(Cc1ccccc1)CC3`, the growth is 95.5% in the assay with SR leukemia; 99.7% in the assay on RPMI-8226 leukemia; 106% with OVCAR-8 ovarian; 105% in the assay on OVCAR-5 ovarian; 105% in the assay on OVCAR-4 ovarian; 111% in the assay on SK-OV-3 ovarian. The growth was 99.9% with IGROV1 ovarian, 104% in the assay with HS 578T breast and 112% in the assay on NCI/ADR-RES ovarian.
Consider `COc1ccc(/C=C2\Oc3cc(OCCCCCN4CCCCC4)ccc3C2=O)cc1OC`, for which the growth was -26.1% (active) in the assay on SR leukemia; 76.1% in the assay on RPMI-8226 leukemia; 83.3% in the assay on OVCAR-8 ovarian; 95.9% with OVCAR-5 ovarian; 48.1% in the assay with OVCAR-4 ovarian; 104% with SK-OV-3 ovarian. Besides, the growth with IGROV1 ovarian is 94.3%; with HS 578T breast it was 93.8%; with NCI/ADR-RES ovarian, 84%.
In the case of `O=C1Nc2cc(-c3ccc(NS(=O)(=O)c4ccccc4)cc3)ccc2/C1=C/c1ccc[nH]1`, the growth with SR leukemia was 6.67% (active); in the assay on RPMI-8226 leukemia, 77.8%; with OVCAR-8 ovarian, 97.1%; with OVCAR-5 ovarian, 52%; with OVCAR-4 ovarian, 68.7%; in the assay with IGROV1 ovarian, 93.1%. The growth in the assay on OVCAR-3 ovarian is 108%; in the assay on HS 578T breast, 97.7%; in the assay on NCI/ADR-RES ovarian, 92.6%.
Turning to `CCCN1[C@@H]2CC[C@H]1/C(=C\c1ccc(OC)c(OC)c1)C(=O)/C2=C/c1ccc(OC)c(OC)c1`, the growth with SR leukemia was 26.8%; in the assay with RPMI-8226 leukemia it was 9.06% (active); in the assay with OVCAR-8 ovarian it was 35.5%; in the assay on OVCAR-5 ovarian it was 78.2%; with OVCAR-4 ovarian, 46%; in the assay with SK-OV-3 ovarian, 66.2%. Further, the figures for the growth with IGROV1 ovarian, in the assay with HS 578T breast and in the assay on NCI/ADR-RES ovarian were 56.8%, 54.2% and 42%, respectively.
With `CCOC(=O)c1cc(C(=O)c2ccc(OC)c(OC)c2)n2c1ccc1ccccc12`, the growth was 86.5% in the assay on SR leukemia; 80% in the assay with RPMI-8226 leukemia; 94.7% in the assay with OVCAR-8 ovarian; 104% in the assay with OVCAR-5 ovarian; 91.9% in the assay with OVCAR-4 ovarian; 58.6% in the assay with IGROV1 ovarian. In addition, the results for the growth in the assay with OVCAR-3 ovarian, in the assay on HS 578T breast and in the assay with NCI/ADR-RES ovarian were 99.6%, 93.8% and 91.5%, respectively.
Turning to `C=C1C(=O)O[C@H]2[C@H]1CC/C(CNC(=O)CCc1ccc(OC)cc1)=C\CC[C@@]1(C)O[C@@H]21`, the growth in the assay on SR leukemia is 14.3%; with RPMI-8226 leukemia, 51.4%; in the assay on OVCAR-8 ovarian, 39.2%; in the assay with OVCAR-5 ovarian, 82%; in the assay with OVCAR-4 ovarian, 80%; with IGROV1 ovarian, 61.7%. The growth with OVCAR-3 ovarian was 30.6%; with HS 578T breast it was 86.4%; with NCI/ADR-RES ovarian, 95.4%.
`CN1CCN(C(=O)[C@]23CCC(C)(C)C[C@H]2C2=CC[C@@H]4[C@@]5(C)C/C(=C/c6cccnc6)C(=O)C(C)(C)[C@@H]5CC[C@@]4(C)[C@]2(C)CC3)CC1`: the growth is 15.5% in the assay on SR leukemia; 19.1% in the assay with RPMI-8226 leukemia; 54% with OVCAR-8 ovarian; 100% in the assay on OVCAR-5 ovarian; 58.1% in the assay with OVCAR-4 ovarian; 85.6% with IGROV1 ovarian. For the same compound, the growth was 52.7% with OVCAR-3 ovarian, 54.2% in the assay on HS 578T breast and 59.1% with NCI/ADR-RES ovarian.
For `CCCCCCCCOc1ccc(/C=N/Nc2cc(C)nc3ccc(Br)cc23)cc1`, the growth was -14.3% (active) in the assay with SR leukemia; 36.6% in the assay with RPMI-8226 leukemia; 46.4% in the assay with OVCAR-8 ovarian; 101% in the assay on OVCAR-5 ovarian; -1.74% (active) with OVCAR-4 ovarian; 104% in the assay on SK-OV-3 ovarian. In addition, the growth with IGROV1 ovarian is 62.5%; with HS 578T breast, 64.1%; in the assay on NCI/ADR-RES ovarian it was 65.1%.
On to `CC1(C)c2[nH]c3ccccc3c2C[C@]2(C)[C@H]3C(=O)C=C4[C@@H]5C[C@@](C)(C(N)=O)CC[C@]5(C)CC[C@@]4(C)[C@]3(C)CC[C@@H]12`, for which the growth in the assay on SR leukemia was 45.8%; with RPMI-8226 leukemia, 42.3%; in the assay on OVCAR-8 ovarian it was 75.1%; in the assay on OVCAR-5 ovarian, 93.3%; in the assay with OVCAR-4 ovarian, 54.4%; with SK-OV-3 ovarian it was 71.3%. Also, the growth with IGROV1 ovarian was 84.4%; in the assay on HS 578T breast it was 71.4%; in the assay on NCI/ADR-RES ovarian it was 71.2%.
With `CNC(=O)c1cccc(Cn2nc(C)c(NC(=O)c3ccc(COc4ccc(C(F)(F)F)cc4C)cc3)c2C)n1`, the growth with SR leukemia is 22%; in the assay on RPMI-8226 leukemia it was 32.7%; in the assay with OVCAR-8 ovarian, 35.8%; in the assay on OVCAR-5 ovarian, 104%; in the assay with OVCAR-4 ovarian, 37.8%; in the assay on IGROV1 ovarian it was 65.1%. Besides, the growth in the assay on OVCAR-3 ovarian was 35.1%; in the assay on HS 578T breast, 87.7%; with NCI/ADR-RES ovarian it was 33.4%.
As to `NC1[C@H](c2c[nH]c3ccccc23)c2c([nH]c3ccccc23)[C@H]1c1c[nH]c2ccccc12` (stereo partly specified), the growth was 81.7% in the assay with SR leukemia; 77.7% in the assay with RPMI-8226 leukemia; 99.8% in the assay with OVCAR-8 ovarian; 92.7% in the assay with OVCAR-5 ovarian; 86.6% with OVCAR-4 ovarian; 63.9% in the assay with IGROV1 ovarian. Moreover, the growth with OVCAR-3 ovarian is 78.2%; in the assay on HS 578T breast, 83.8%; with NCI/ADR-RES ovarian it was 81.7%.
Take `CCc1c(Cl)nc(N)nc1Nc1ccc(C)c(C)c1`: the growth with SR leukemia was 73%; with RPMI-8226 leukemia, 104%; in the assay with OVCAR-8 ovarian it was 102%; in the assay with OVCAR-5 ovarian, 110%; in the assay on OVCAR-4 ovarian it was 98%; in the assay with IGROV1 ovarian, 97.4%. For the same compound, the growth was 116% with OVCAR-3 ovarian, 97.9% with HS 578T breast and 99.2% with NCI/ADR-RES ovarian.
Turning to `O=C1c2ccc3c4c(ccc(c24)C(=O)N1CCCNCc1ccccc1F)C(=O)N(CCCNCc1ccccc1F)C3=O`, the growth in the assay with SR leukemia is -37.8% (active); in the assay with RPMI-8226 leukemia, -32.2% (active); with OVCAR-8 ovarian, -17.4% (active); in the assay on OVCAR-5 ovarian it was -23% (active); in the assay with OVCAR-4 ovarian, -98.4% (active); in the assay on SK-OV-3 ovarian, -21.8% (active). The growth with IGROV1 ovarian is -57.7% (active); in the assay on HS 578T breast, -23.7% (active); in the assay with NCI/ADR-RES ovarian it was -18.4% (active).
`CCOC(=O)/C(C#N)=C1/NNC(=Nc2cccnc2)S1`: the growth with SR leukemia was 118%; in the assay on RPMI-8226 leukemia it was 107%; with OVCAR-8 ovarian, 92.2%; with OVCAR-5 ovarian, 102%; in the assay with OVCAR-4 ovarian it was 100%; in the assay on SK-OV-3 ovarian, 85.7%. Further, the growth with IGROV1 ovarian is 111%; in the assay with HS 578T breast, 96.7%; in the assay on NCI/ADR-RES ovarian, 105%.

For the origin of these results see PubChem BioAssay (NCI).
